The panel holds about 83,000 compounds, 20% with a hit somewhere; the sample as a whole holds those more often.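 Negative percent growth values reflect cell death: -40 means 40% of the cells present at the start died, and -100 means all died.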 Calls of active or inactive are those of the source. Rule for the calls: active = growth percent below 10; inactive = the rest.

This is an account of results in PubChem BioAssay (NCI).

The subject of one experiment is HT29 colon. Briefly: NCI-60 one-dose screen, 48 h (100 = growth as untreated, 0 = no growth, -100 = all killed). As to conditions: 10 µM.
As for `O=C(CC(=O)Nc1ccc(Oc2ncnc3scc(Nc4n[nH]c(=S)s4)c23)cc1)Nc1ccc(Cl)cc1`, the growth was 106% (inactive). `CC1(C)CC(=O)C2=C(C1)N(Cc1ccc(C(=O)O)cc1)C1=C(C(=O)CC(C)(C)C1)C2c1ccc(Cl)cc1`: the growth was 112% (inactive).

For the molecule `O=C(Nc1ccc(OCc2ccc(Cl)cc2)cc1)Nc1ccc(Cl)c(C(F)(F)F)c1`, the growth was 8.31% (active). Same read-out and setting: for `COc1cccc(O)c1/C=C1\SCc2cc3c(OC)cccc3[o+]c21` the value was 113% (inactive); for `COc1cc(C2CC(c3ccc(Oc4ccc(Cl)cc4)cc3)=NN2c2nc(-c3ccc(Cl)cc3)c(C#N)c(N3CCOCC3)n2)cc(OC)c1OC` (stereo not drawn), 106% (inactive); for `O=C(Nc1ccc(OCC(=O)c2ccc(Cl)cc2)cc1)Nc1ccc(Cl)c(C(F)(F)F)c1`, 33.6% (inactive). As to `COc1cccc(C(=O)CSc2nc(-c3ccc(OCc4ccccc4)c(OC)c3)c(C#N)c(=O)[nH]2)c1`, the growth was 116% (inactive). Consider `Cn1cc(/C=C(/SS/C(=C/c2cn(C)c3cccc(C(=O)O)c23)C(=O)O)C(=O)O)c2c(C(=O)O)cccc21`, for which the growth is 107% (inactive). Consider `CCn1c(SCC(=O)Nc2ccc(-c3nc4ccccc4[nH]3)cc2)nc2ccccc2c1=O`, for which the growth was -64.9% (active).

Regarding `O=C(Nc1ccc(OCc2ccc(F)cc2)cc1)Nc1ccc(Cl)c(C(F)(F)F)c1`, the growth was 11.9% (inactive).

`COc1ccc(C(=O)COc2ccc(NC(=O)Nc3ccc(Cl)c(C(F)(F)F)c3)cc2)cc1`: the growth is 21.1% (inactive). Still for that read-out and setting: for `O=C1NC(=S)S/C1=C\c1cn(-c2ccccc2)nc1-c1ccc([N+](=O)[O-])cc1` the value was 15.1% (inactive). For the molecule `O=C(CSc1nc2ccccc2c(=O)n1-c1ccc(Cl)cc1)Nc1ccc(-c2nc3ccc([N+](=O)[O-])cc3[nH]2)cc1`, the growth was 36.4% (inactive).

The test system of the next experiment is SNB-75 CNS. The experiment is described as above. The note with it: 10 µM.
As for `COc1ccc(C2c3sc4ccc(C)cc4c3Oc3nc(N)nc(N)c32)cc1` (stereo not drawn), the growth was 70.9% (inactive).

In the case of `Cc1cc(N=C2NC(=O)S/C2=C\c2ccc(F)cc2)n[nH]1`, the growth was 2.65% (active).

`Cn1cc(-c2nnc(N)nc2-c2c[nH]c3ccccc23)c2cc(Br)cnc21`: the growth was 34% (inactive). As to `O=C(CC(=O)Nc1ccc(Oc2ncnc3scc(Nc4n[nH]c(=S)s4)c23)cc1)Nc1ccc(Cl)cc1`, the growth is 87.7% (inactive). For `O=C1NC2C=CC=CC2/C1=C1/SC(=S)N(C2CC(=O)N(c3ccc(Br)cc3)C2=O)C1=O` (stereo not drawn), the growth was 101% (inactive). On to `CC1(C)CC(=O)C2=C(C1)N(Cc1ccc(C(=O)O)cc1)C1=C(C(=O)CC(C)(C)C1)C2c1ccc(Cl)cc1`, for which the growth is 94.5% (inactive).

As for `Cc1ccc2c(c1)C(=O)/C(=C/c1ccc([N+](=O)[O-])cc1)S2`, the growth was 81.3% (inactive). The same measure, in the same setting: the same measure for `O=C(Nc1ccc(OCc2ccc(Cl)cc2)cc1)Nc1ccc(Cl)c(C(F)(F)F)c1`: 28% (inactive). For the molecule `Cn1cc(-c2nc(N)nnc2-c2c[nH]c3ccccc23)c2cc(Br)cnc21`, the growth was 2.04% (active). On the same count and under the same terms, for `O=C(CSc1nc2ccccc2c(=O)n1-c1ccc(Cl)cc1)Nc1ccc(-c2nc3ccccc3[nH]2)cc1` the value was -39.1% (active). Same read-out and setting: the same measure for `Cc1ccc2c(c1)C(=O)/C(=C/c1c[nH]c3ccccc13)S2`: 41.1% (inactive).

In the case of `COc1cccc(O)c1/C=C1\SCc2cc3c(OC)cccc3[o+]c21`, the growth is 115% (inactive). For `COc1cc(C2CC(c3ccc(Oc4ccc(Cl)cc4)cc3)=NN2c2nc(-c3ccc(Cl)cc3)c(C#N)c(N3CCOCC3)n2)cc(OC)c1OC` (stereo not drawn), the growth is 78.3% (inactive). Turning to `O=C(Nc1ccc(OCC(=O)c2ccc(Cl)cc2)cc1)Nc1ccc(Cl)c(C(F)(F)F)c1`, the growth was 51.5% (inactive). For `Cc1ccc2sc3c(c2c1)Oc1nc[nH]c(=O)c1C3c1cccc(F)c1` (stereo not drawn), the growth was 84.2% (inactive).

`Cc1cc(N=C2NC(=O)/C(=C/c3cc(C(C)(C)C)c(O)c(C(C)(C)C)c3)S2)n[nH]1`: the growth was 1.49% (active). Turning to `COc1ccc(C2c3sc4ccc(C)cc4c3Oc3nc[nH]c(=O)c32)cc1` (stereo not drawn), the growth was 45.8% (inactive). On to `COc1cccc(C(=O)CSc2nc(-c3ccc(OCc4ccccc4)c(OC)c3)c(C#N)c(=O)[nH]2)c1`, for which the growth is 87.7% (inactive).

Regarding `Cc1ccc(COc2ccc(NC(=O)Nc3ccc(Cl)c(C(F)(F)F)c3)cc2)cc1`, the growth was 72.4% (inactive). `O=C(O)CCN1C(=O)/C(=C/C=C/c2ccc([N+](=O)[O-])o2)SC1=S`: the growth is 24.2% (inactive). On to `CC(C)(C)c1cc(/C=C2\S/C(=N/c3ncn[nH]3)NC2=O)cc(C(C)(C)C)c1O`, for which the growth is 19.3% (inactive). On to `Cn1cc(/C=C(/SS/C(=C/c2cn(C)c3cccc(C(=O)O)c23)C(=O)O)C(=O)O)c2c(C(=O)O)cccc21`, for which the growth is 88.8% (inactive). In the case of `COc1ccc(C(=O)COc2ccc(NC(=O)Nc3ccccc3)cc2)cc1`, the growth is 87.9% (inactive). In the case of `CCn1c(SCC(=O)Nc2ccc(-c3nc4ccccc4[nH]3)cc2)nc2ccccc2c1=O`, the growth was -94.2% (active).

As for `O=C(Nc1ccc(OCc2ccc(F)cc2)cc1)Nc1ccc(Cl)c(C(F)(F)F)c1`, the growth is 21% (inactive). Turning to `O=C(CC(=O)Nc1ccc(Oc2ncnc3scc(Nc4n[nH]c(=S)s4)c23)cc1)Nc1ccc(Br)cc1`, the growth was 95.6% (inactive). For `COc1ccc(C(=O)COc2ccc(NC(=O)Nc3ccc(Cl)c(C(F)(F)F)c3)cc2)cc1`, the growth is 33% (inactive). Take `O=C(Nc1ccc(Oc2ncnc3scc(Nc4n[nH]c(=S)s4)c23)cc1)C1(C(=O)Nc2cccc(C(F)(F)F)c2)CC1`: the growth is 104% (inactive). In the case of `O=C1NC(=S)S/C1=C\c1cn(-c2ccccc2)nc1-c1ccc([N+](=O)[O-])cc1`, the growth is 34.5% (inactive). Take `O=C(CSc1nc2ccccc2c(=O)n1-c1ccc(Cl)cc1)Nc1ccc(-c2nc3ccc([N+](=O)[O-])cc3[nH]2)cc1`: the growth was 34.4% (inactive).
